The structures appear in SMILES notation. Compounds without any hit were thinned out: in the full panel of roughly 83,000, 20% have a hit.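 Method: cells in 96-well plates; compound added at one concentration; 48 h incubation; percent growth measured; values under 10 scored active.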 Values without a mark were called inactive. Activity calls are given as the source filed them.

The test concerns MDA-MB-468 breast. Nature of the test: NCI-60 one-dose screen, 48 h (100 = growth as untreated, 0 = no growth, -100 = all killed). The conditions noted are these: 10 µM unless noted.
For the compound `C#Cc1ccc(-n2c(/C=C/c3ccc(Cl)c(F)c3)nc3ncccc3c2=O)cc1`, the growth was -74.5% (active). `CC(C)(C)c1nn(-c2ccccc2)c2c1CC1(CN2Cc2ccc(Cl)cc2)C(=O)c2ccccc2C1=O`: the growth is 88.1%. Regarding `COc1ccc(CCN2CCCN3C2=Nc2ccccc2S3(=O)=O)cc1`, the growth was 5.24% (active). For `Cc1ccc2[nH]c3ccccc3c2c1`, the growth is 100%. For `COc1cccc2c(=O)c3c(sc12)c(N1CCNCC1)nc1ccccc13`, the growth was 50.2%.

Turning to `O=C(CCCCCCSc1nc(-c2ccccc2)cc(-c2ccccc2)n1)NO`, the growth is 43.2%. Take `C[C@]12C[C@H]1CC[C@]1(C)[C@@H]2CC[C@@]23C[C@H](CC[C@H]21)[C@@](O)(CO)C3`: the growth was 82.3%. In the case of `CC(O)C(F)(F)C(F)(F)C(F)(F)F` (stereo not given) it was 96.4%; in that of `CCN=c1sc2c(n1NC(=O)c1cc3ccc1CCc1ccc(cc1)CC3)C(=O)c1ccccc1C2=O`, -33.7% (active). In the case of `CNC(=O)c1cc(Oc2ccc(NC(=O)Nc3ccc(Cl)c(OC(F)(F)F)c3)c(F)c2)ccn1` it was 14.7%; in that of `COc1ccc(Oc2ccc(C3CC(c4cc(OC)c(OC)c(OC)c4)=NN3C(C)=O)cc2)cc1` (stereo not given), 4.96% (active); in that of `O=C(c1ccc(O)c(Br)c1)c1ccc(O)c(Br)c1`, 106%. For `COc1cc2c(c(OC)c1OC)-c1ccc(NCc3ccccc3)c(=O)cc1[C@@H](NC(C)=O)CC2`, the growth was 17.3%.

`Cc1ccc(/C=C(\C#N)n2nc3cccc(F)c3n2)cc1`: the growth is 85.2%. In the case of `CCCCCCNC(=O)Oc1ccc(/C(=C(\C)c2ccccc2)c2ccc(OCCN3CCCCC3)cc2)cc1`, the growth was 64.2%.

For the origin of these results see PubChem BioAssay (NCI).
